The supplement of paper PMC11172423

These compounds were tested on Falciformispora senegalensis CBS197.79 (assay: growth relative to untreated control; higher = less inhibition, active = 20 or less). Settings: 25 µM.
Method in brief: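 Viability readout used either MTS (2 h, 490 nm) or resazurin (600 nm). Before this, hyphal fragments of M. mycetomatis MM55 or F. senegalensis CBS197.79 in colourless RPMI 1640 with L-glutamine and MOPS (68–72% transmission at 660 nm) had been exposed in 96-well plates to compound at 100 or 25 µM for 7 days at 37 °C. Growth denotes metabolic activity relative to the untreated growth control, with a medium-plus-dye blank subtracted from both.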

Compound	growth
Cc1cc(Cl)ccc1NC(=S)N(C)C	98.6% (inactive)
Cc1cc(OCCN2CCOCC2)nn1-c1ccc2ccccc2c1	105% (inactive)
CCN(CC)C(=O)/C(C#N)=C/c1cc(O)c(O)c([N+](=O)[O-])c1	99% (inactive)
Cc1ccccc1-c1noc(-c2ccccc2)n1	92.9% (inactive)
CO[C@H]1C[C@H](O[C@@H]2/C(C)=C/C[C@@H]3C[C@@H](C[C@]4(CC[C@H](C)[C@@H](C5CCCCC5)O4)O3)OC(=O)[C@@H]3C=C(C)/C(=N/O)[C@H]4OC/C(=C\C=C\[C@@H]2C)[C@]43O)O[C@@H](C)[C@@H]1O	97.5% (inactive)
CC(=O)[C@@]1(O)CC[C@H]2[C@H]3CCC4=CC(=O)CC[C@@]4(C)[C@H]3CC[C@@]21C	92.2% (inactive)
CNC(=O)c1cc(-c2n[nH]c3ccc(-c4nc(C5CCCN5)n[nH]4)cc23)ccc1F (configuration not stated)	105% (inactive)
CC(C)C(=O)OCC(=O)[C@@]12OC(C3CCCCC3)O[C@@H]1C[C@H]1[C@@H]3CCC4=CC(=O)C=C[C@]4(C)[C@H]3[C@@H](O)C[C@@]12C (some centres not stated)	109% (inactive)
c1ccc(-c2ccnc(C3CCN(CC45CNCC4C5)CC3)n2)cc1 (configuration not stated)	82.4% (inactive)
CC(=O)Oc1ccccc1C(=O)Nc1ncc([N+](=O)[O-])s1	97.4% (inactive)
C[C@@H](O[C@H]1OCCN(Cc2n[nH]c(O)n2)[C@H]1c1ccc(F)cc1)c1cc(C(F)(F)F)cc(C(F)(F)F)c1	104% (inactive)
Cc1ccc(-c2noc(-c3ccccc3)n2)cc1	90.2% (inactive)
CC[C@H](Nc1ncnc2[nH]cnc12)c1nc2cccc(F)c2c(=O)n1-c1ccccc1	98% (inactive)
C[C@H](Cn1cnc2c(N)ncnc21)OCP(=O)(O)O	105% (inactive)
O=C1CN(C(=O)CCC2CCCC2)C(c2ccc(F)cc2)c2cc(Cl)ccc2N1 (configuration not stated)	71.2% (inactive)
COc1ccc(-c2nc3c(NCc4ccccc4)nccc3[nH]2)c(OC)c1	63.7% (inactive)
C[C@H](NC(=O)c1cc2c(F)cccc2[nH]1)c1ccccc1	84.1% (inactive)
Clc1cccc2cnsc12	96.1% (inactive)

Compound	growth
Clc1ccc2ncc(-c3cccc(NC4CCNC4)n3)n2c1 (configuration not stated)	92% (inactive)
c1ccc(Nc2cc(Nc3cc(-c4ccccc4)[nH]n3)nc3ccnn23)cc1	67.4% (inactive)
O=C(NCCCNc1nc(Nc2ccc(N3CCOCC3)cc2)ncc1C1CC1)C1CCC1	93.4% (inactive)
COC(=O)N[C@H](C(=O)N[C@@H](Cc1ccccc1)[C@@H](O)CN(Cc1ccc(-c2ccccn2)cc1)NC(=O)[C@@H](NC(=O)OC)C(C)(C)C)C(C)(C)C	114% (inactive)
CCNCc1cc(Nc2ccnc3cc(Cl)ccc23)ccc1O	48.5% (inactive)
c1cc(N2CCC(CN3CCOCC3)CC2)c2sccc2n1	79% (inactive)
CC(C)(C)[S@@](=O)N1Cc2cc(C(=O)NCCc3ccncc3)nc(-c3cccc(-c4ccccc4)c3)c2[C@H]1CCO	82.6% (inactive)
CCCCc1nc(Cl)c(CO)n1Cc1ccc(-c2ccccc2-c2nn[nH]n2)cc1	105% (inactive)
N=C(N)Nc1ccc(C(=O)Oc2ccc3cc(C(=N)N)ccc3c2)cc1	107% (inactive)
Cn1nc(C(=O)Nc2ccc(F)c(Cl)c2)c2c1-c1ccccc1S(=O)(=O)C2	99.8% (inactive)
COCC[C@H](NC(=O)c1cc2ccc(C(F)(F)F)cc2[nH]1)c1ccccc1	95.1% (inactive)
COc1ccc2cc1Oc1ccc(cc1)C[C@H]1c3cc(c(OC)cc3CCN1C)Oc1c(O)c(OC)cc3c1[C@@H](C2)N(C)CC3	100% (inactive)
O=C(Nc1cccc(-c2n[nH]c3ccc(-c4n[nH]c(C5CCCN5)n4)cc23)c1)C1CC1 (configuration not stated)	102% (inactive)
FC(F)(F)CNc1ncc2nc(Nc3cc(Cl)cc(Cl)c3)n(C3CCNCC3)c2n1	104% (inactive)
O=C(Nc1ccc([N+](=O)[O-])cc1Cl)c1cc(Cl)ccc1O	0% (active)
CN(C)CCOc1ccc2nc(-c3cccc(OCc4ccccc4)c3)[nH]c2c1C#N	50.2% (inactive)
O=C(Nc1cnc2ccccc2c1)c1ccccc1C(=O)c1ccc(F)cc1	88.2% (inactive)
COc1ccc(C(=O)N2CCC3(CC2)C(=O)N(CC(=O)NCC2CCCCC2)CN3c2ccccc2)c(OC)c1	91.9% (inactive)

Same assay, conditions: 100 µM

Compound	growth
Cc1cc(Cl)ccc1NC(=S)N(C)C	88.2% (inactive)
Cc1cc(OCCN2CCOCC2)nn1-c1ccc2ccccc2c1	103% (inactive)
CCN(CC)C(=O)/C(C#N)=C/c1cc(O)c(O)c([N+](=O)[O-])c1	99.4% (inactive)
Cc1ccccc1-c1noc(-c2ccccc2)n1	86.5% (inactive)
CO[C@H]1C[C@H](O[C@@H]2/C(C)=C/C[C@@H]3C[C@@H](C[C@]4(CC[C@H](C)[C@@H](C5CCCCC5)O4)O3)OC(=O)[C@@H]3C=C(C)/C(=N/O)[C@H]4OC/C(=C\C=C\[C@@H]2C)[C@]43O)O[C@@H](C)[C@@H]1O	89.3% (inactive)
CC(=O)[C@@]1(O)CC[C@H]2[C@H]3CCC4=CC(=O)CC[C@@]4(C)[C@H]3CC[C@@]21C	106% (inactive)
CNC(=O)c1cc(-c2n[nH]c3ccc(-c4nc(C5CCCN5)n[nH]4)cc23)ccc1F (configuration not stated)	106% (inactive)
CC(C)C(=O)OCC(=O)[C@@]12OC(C3CCCCC3)O[C@@H]1C[C@H]1[C@@H]3CCC4=CC(=O)C=C[C@]4(C)[C@H]3[C@@H](O)C[C@@]12C (some centres not stated)	105% (inactive)
c1ccc(-c2ccnc(C3CCN(CC45CNCC4C5)CC3)n2)cc1 (configuration not stated)	91.2% (inactive)
CC(=O)Oc1ccccc1C(=O)Nc1ncc([N+](=O)[O-])s1	104% (inactive)
C[C@@H](O[C@H]1OCCN(Cc2n[nH]c(O)n2)[C@H]1c1ccc(F)cc1)c1cc(C(F)(F)F)cc(C(F)(F)F)c1	103% (inactive)
Cc1ccc(-c2noc(-c3ccccc3)n2)cc1	86.5% (inactive)
CC[C@H](Nc1ncnc2[nH]cnc12)c1nc2cccc(F)c2c(=O)n1-c1ccccc1	98.4% (inactive)
C[C@H](Cn1cnc2c(N)ncnc21)OCP(=O)(O)O	107% (inactive)
O=C1CN(C(=O)CCC2CCCC2)C(c2ccc(F)cc2)c2cc(Cl)ccc2N1 (configuration not stated)	74.3% (inactive)
COc1ccc(-c2nc3c(NCc4ccccc4)nccc3[nH]2)c(OC)c1	26.6% (inactive)
C[C@H](NC(=O)c1cc2c(F)cccc2[nH]1)c1ccccc1	68.4% (inactive)
Clc1cccc2cnsc12	86.1% (inactive)

Compound	growth
Clc1ccc2ncc(-c3cccc(NC4CCNC4)n3)n2c1 (configuration not stated)	83.1% (inactive)
c1ccc(Nc2cc(Nc3cc(-c4ccccc4)[nH]n3)nc3ccnn23)cc1	59.7% (inactive)
O=C(NCCCNc1nc(Nc2ccc(N3CCOCC3)cc2)ncc1C1CC1)C1CCC1	95% (inactive)
COC(=O)N[C@H](C(=O)N[C@@H](Cc1ccccc1)[C@@H](O)CN(Cc1ccc(-c2ccccn2)cc1)NC(=O)[C@@H](NC(=O)OC)C(C)(C)C)C(C)(C)C	108% (inactive)
CCNCc1cc(Nc2ccnc3cc(Cl)ccc23)ccc1O	16.4% (active)
c1cc(N2CCC(CN3CCOCC3)CC2)c2sccc2n1	32.1% (inactive)
CC(C)(C)[S@@](=O)N1Cc2cc(C(=O)NCCc3ccncc3)nc(-c3cccc(-c4ccccc4)c3)c2[C@H]1CCO	102% (inactive)
CCCCc1nc(Cl)c(CO)n1Cc1ccc(-c2ccccc2-c2nn[nH]n2)cc1	105% (inactive)
N=C(N)Nc1ccc(C(=O)Oc2ccc3cc(C(=N)N)ccc3c2)cc1	66.5% (inactive)
Cn1nc(C(=O)Nc2ccc(F)c(Cl)c2)c2c1-c1ccccc1S(=O)(=O)C2	117% (inactive)
COCC[C@H](NC(=O)c1cc2ccc(C(F)(F)F)cc2[nH]1)c1ccccc1	92.9% (inactive)
COc1ccc2cc1Oc1ccc(cc1)C[C@H]1c3cc(c(OC)cc3CCN1C)Oc1c(O)c(OC)cc3c1[C@@H](C2)N(C)CC3	19.7% (active)
O=C(Nc1cccc(-c2n[nH]c3ccc(-c4n[nH]c(C5CCCN5)n4)cc23)c1)C1CC1 (configuration not stated)	95% (inactive)
FC(F)(F)CNc1ncc2nc(Nc3cc(Cl)cc(Cl)c3)n(C3CCNCC3)c2n1	107% (inactive)
O=C(Nc1ccc([N+](=O)[O-])cc1Cl)c1cc(Cl)ccc1O	0% (active)
CN(C)CCOc1ccc2nc(-c3cccc(OCc4ccccc4)c3)[nH]c2c1C#N	11.4% (active)
O=C(Nc1cnc2ccccc2c1)c1ccccc1C(=O)c1ccc(F)cc1	95.5% (inactive)
COc1ccc(C(=O)N2CCC3(CC2)C(=O)N(CC(=O)NCC2CCCCC2)CN3c2ccccc2)c(OC)c1	85.8% (inactive)
